# Laboratory results published in PubChem BioAssay (Tox21).
# Inconclusive results are not listed. Where a call stands in place of a potency, no number is given. Active and inactive are the calls of the source. Calls come from the whole dose curve; as a rule, active = well fitted curve in the direction sought with a large enough effect in the repeat runs; inconclusive = weak or mixed curves; inactive = no such curve, though single readings can be large; an effect the other way counts as inactive or inconclusive.
# How the values were obtained:
# [1] = target: Cytochrome P450 2C19 (Homo sapiens) (UniProt P33261); assay: Cytochrome P450 Family 2 Subfamily C Member 19 (CYP2C19) small molecule antagonists: luciferase reporter qHTS assay (AID 1671197); note: nearly all actives have a fitted effect of over 65% in size; note: potency is the fitted concentration of half-maximal effect
# Cytochrome P450 2C19 (Homo sapiens), sequence (P33261 whole entry, looked up): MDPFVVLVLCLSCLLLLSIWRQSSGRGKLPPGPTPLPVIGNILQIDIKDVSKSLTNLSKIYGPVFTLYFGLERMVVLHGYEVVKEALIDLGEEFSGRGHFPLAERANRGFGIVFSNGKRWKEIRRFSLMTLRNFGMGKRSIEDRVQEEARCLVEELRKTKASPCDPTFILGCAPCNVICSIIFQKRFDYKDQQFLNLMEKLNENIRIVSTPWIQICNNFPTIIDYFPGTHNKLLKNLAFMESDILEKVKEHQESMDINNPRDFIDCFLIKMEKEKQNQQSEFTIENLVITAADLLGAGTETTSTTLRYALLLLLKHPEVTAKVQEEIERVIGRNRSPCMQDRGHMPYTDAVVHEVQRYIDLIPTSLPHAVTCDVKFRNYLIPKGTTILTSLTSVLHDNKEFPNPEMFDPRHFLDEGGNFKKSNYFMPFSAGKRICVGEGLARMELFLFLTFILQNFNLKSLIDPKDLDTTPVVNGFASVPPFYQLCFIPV
# Procedure, shortened: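 Inhibition of CYP2C19 was scored from loss of luminescence in a P450-Glo proluciferin substrate assay, NADPH-started and run 1 h at 37C, with ketoconazole as positive control.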
# [2] = target: Cytochrome P450 2C9 (Homo sapiens) (UniProt P11712); assay: Cytochrome P450 Family 2 Subfamily C Member 9 (CYP2C9) small molecule antagonists: luciferase reporter qHTS assay (AID 1671198); note: nearly all actives have a fitted effect of over 50% in size; note: potency is the fitted concentration of half-maximal effect
# Cytochrome P450 2C9 (Homo sapiens), sequence (P11712 whole entry, looked up): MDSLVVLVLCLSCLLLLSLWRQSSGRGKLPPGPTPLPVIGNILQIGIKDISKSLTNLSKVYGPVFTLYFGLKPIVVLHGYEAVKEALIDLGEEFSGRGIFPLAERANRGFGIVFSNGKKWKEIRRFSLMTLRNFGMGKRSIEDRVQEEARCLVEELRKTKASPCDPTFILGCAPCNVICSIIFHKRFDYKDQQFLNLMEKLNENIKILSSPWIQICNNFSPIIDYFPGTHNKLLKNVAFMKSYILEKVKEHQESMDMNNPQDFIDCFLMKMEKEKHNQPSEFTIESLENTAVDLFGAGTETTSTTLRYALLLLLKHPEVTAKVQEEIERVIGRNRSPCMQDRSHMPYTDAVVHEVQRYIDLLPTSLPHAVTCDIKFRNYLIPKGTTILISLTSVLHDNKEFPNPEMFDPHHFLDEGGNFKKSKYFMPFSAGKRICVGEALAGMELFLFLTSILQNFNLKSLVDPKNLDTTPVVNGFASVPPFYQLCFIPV
# Procedure, shortened: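 CYP2C9 activity was measured with a P450-Glo proluciferin substrate. Enzyme–substrate mix was held with compound for 10 min at room temperature, then NADPH regeneration solution was added for 1 h at 37C. Luciferin product was read as luminescence.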
# [3] = target: Cytochrome P450 1A2 (Homo sapiens) (UniProt P05177); assay: Cytochrome P450 Family 1 Subfamily A Member 2 (CYP1A2) small molecule antagonists: luciferase reporter qHTS assay (AID 1671199); note: nearly all actives have a fitted effect of over 50% in size; note: potency is the fitted concentration of half-maximal effect
# Cytochrome P450 1A2 (Homo sapiens), sequence (P05177 whole entry, looked up): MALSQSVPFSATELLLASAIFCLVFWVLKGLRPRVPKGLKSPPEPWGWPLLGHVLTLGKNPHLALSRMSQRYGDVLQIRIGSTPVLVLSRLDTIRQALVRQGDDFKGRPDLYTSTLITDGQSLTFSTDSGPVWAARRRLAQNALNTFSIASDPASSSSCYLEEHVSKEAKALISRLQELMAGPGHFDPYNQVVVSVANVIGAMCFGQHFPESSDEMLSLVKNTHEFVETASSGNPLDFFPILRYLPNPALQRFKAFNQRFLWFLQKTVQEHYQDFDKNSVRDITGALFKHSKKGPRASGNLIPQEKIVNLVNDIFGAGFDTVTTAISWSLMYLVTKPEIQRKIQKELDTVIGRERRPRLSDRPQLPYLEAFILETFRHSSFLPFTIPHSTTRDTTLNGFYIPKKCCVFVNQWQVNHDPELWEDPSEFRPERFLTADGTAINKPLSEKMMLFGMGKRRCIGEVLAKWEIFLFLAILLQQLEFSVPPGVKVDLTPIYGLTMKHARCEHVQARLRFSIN
# Procedure, shortened: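 Enzymatic CYP1A2 assay, human, luminescent: 10 min compound–enzyme–substrate preincubation, 1 h NADPH-dependent turnover, 20 min detection step, room temperature throughout. Reduced light indicates lower CYP1A2 activity.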
# [4] = target: Voltage-gated inwardly rectifying potassium channel KCNH2 (Homo sapiens) (UniProt Q12809); assay: Human Ether-a-go-go-Related Gene (hERG) channel small molecule antagonists: fluorescence cell-based qHTS assay (AID 1671200); note: nearly all actives have a fitted effect of over 50% in size; note: potency is the fitted concentration of half-maximal effect
# Voltage-gated inwardly rectifying potassium channel KCNH2 (Homo sapiens), sequence (Q12809 whole entry, looked up): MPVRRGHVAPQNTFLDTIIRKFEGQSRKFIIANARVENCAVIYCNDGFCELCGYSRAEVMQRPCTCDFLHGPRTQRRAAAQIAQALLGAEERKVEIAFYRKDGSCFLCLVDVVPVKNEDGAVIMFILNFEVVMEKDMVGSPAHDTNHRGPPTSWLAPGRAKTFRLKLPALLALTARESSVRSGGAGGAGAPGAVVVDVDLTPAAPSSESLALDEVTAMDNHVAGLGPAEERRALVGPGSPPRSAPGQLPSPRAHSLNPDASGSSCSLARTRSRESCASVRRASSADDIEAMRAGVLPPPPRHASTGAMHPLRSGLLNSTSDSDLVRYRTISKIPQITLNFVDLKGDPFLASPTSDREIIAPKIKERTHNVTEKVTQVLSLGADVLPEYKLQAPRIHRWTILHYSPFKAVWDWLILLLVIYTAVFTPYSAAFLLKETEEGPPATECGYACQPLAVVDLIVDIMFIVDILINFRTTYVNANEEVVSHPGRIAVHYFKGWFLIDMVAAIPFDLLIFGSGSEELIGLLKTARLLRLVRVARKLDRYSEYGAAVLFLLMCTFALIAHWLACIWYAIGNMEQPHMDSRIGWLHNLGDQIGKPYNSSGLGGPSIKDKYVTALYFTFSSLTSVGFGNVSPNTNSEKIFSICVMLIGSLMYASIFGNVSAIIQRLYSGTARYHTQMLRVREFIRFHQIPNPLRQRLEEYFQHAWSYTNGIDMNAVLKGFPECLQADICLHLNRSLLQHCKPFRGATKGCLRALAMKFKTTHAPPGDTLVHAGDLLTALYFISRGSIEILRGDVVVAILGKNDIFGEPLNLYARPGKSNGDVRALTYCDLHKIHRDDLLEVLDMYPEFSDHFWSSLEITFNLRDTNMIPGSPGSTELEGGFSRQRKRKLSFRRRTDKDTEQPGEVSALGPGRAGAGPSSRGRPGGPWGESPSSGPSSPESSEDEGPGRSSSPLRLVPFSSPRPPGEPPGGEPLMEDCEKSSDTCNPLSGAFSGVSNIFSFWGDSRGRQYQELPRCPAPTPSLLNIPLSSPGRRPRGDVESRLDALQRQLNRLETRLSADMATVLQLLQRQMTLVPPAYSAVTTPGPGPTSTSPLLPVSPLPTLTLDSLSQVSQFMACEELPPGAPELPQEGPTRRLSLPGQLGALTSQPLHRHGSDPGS
# Procedure, shortened: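 Channel function was assessed by thallium flux. Cells seeded the previous day and kept at 37 C took up FluxOR II dye over 1 h in the dark at room temperature, then sat another 10 min before stimulation.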
# [5] = target: Cytochrome P450 3A4 (Homo sapiens) (UniProt P08684); assay: Cytochrome P450 Family 3 Subfamily A Member 4 (CYP3A4) small molecule antagonists: luciferase reporter qHTS assay (AID 1671201); note: series mostly up to about 120 µM; nearly all actives have a fitted effect of over 50% in size
# Cytochrome P450 3A4 (Homo sapiens), sequence (P08684 whole entry, looked up): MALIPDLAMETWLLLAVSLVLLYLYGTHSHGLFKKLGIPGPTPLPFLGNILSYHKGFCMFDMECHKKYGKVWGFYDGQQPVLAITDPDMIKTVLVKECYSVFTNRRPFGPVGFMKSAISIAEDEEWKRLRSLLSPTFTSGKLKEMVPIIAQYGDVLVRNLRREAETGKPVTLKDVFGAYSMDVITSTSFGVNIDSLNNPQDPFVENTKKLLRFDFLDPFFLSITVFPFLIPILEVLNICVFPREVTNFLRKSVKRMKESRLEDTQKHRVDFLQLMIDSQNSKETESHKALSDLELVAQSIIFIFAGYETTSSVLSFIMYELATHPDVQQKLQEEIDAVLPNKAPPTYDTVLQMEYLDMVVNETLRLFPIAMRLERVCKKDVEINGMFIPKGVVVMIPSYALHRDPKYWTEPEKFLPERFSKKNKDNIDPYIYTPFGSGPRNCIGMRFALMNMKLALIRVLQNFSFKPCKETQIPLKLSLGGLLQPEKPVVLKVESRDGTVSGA
# Procedure, shortened: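 Compounds in DMSO were pin-transferred onto CYP3A4 enzyme-substrate mix and held 10 min at room temperature. NADPH regenerating solution started the reaction for 1 h; luciferin detection reagent stopped it, and luminescence was read after 20 min.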
Structure (SMILES),Potency [1],Potency [2],Potency [3],Potency [4],Potency [5]
CC(C)(C)C(=O)C(Oc1ccc(Cl)cc1)n1ccnc1 (configuration not stated),1.38 µM (active),2.75 µM (active),17.4 µM (active),inactive,–
Cc1ccc(Nc2nccc(N(C)c3ccc4c(C)n(C)nc4c3)n2)cc1S(N)(=O)=O,inactive,15.5 µM (active),inactive,inactive,–
Cc1ccc(/C=N/n2c(-c3ccccc3)csc2=S)cc1,8.71 µM (active),6.92 µM (active),7.76 µM (active),inactive,–
C[N+](C)(C)CCOC(N)=O,inactive,inactive,inactive,inactive,inactive
CN(C)C(=O)Nc1ccc(Oc2ccc(Cl)cc2)cc1,17.8 µM (active),35.6 µM (active),12.6 µM (active),inactive,–
N#C/C(=C1\SCC(c2ccccc2Cl)S1)n1ccnc1 (configuration not stated),0.0776 µM (active),2.45 µM (active),0.871 µM (active),inactive,–
N#C/C(=C1/SC[C@@H](c2ccc(Cl)cc2Cl)S1)n1ccnc1,0.389 µM (active),0.389 µM (active),0.288 µM (active),3.01 µM (active),–
CC(=O)N(c1onc(C)c1C)S(=O)(=O)c1ccc(N)cc1,inactive,inactive,inactive,inactive,–
O=C(C(=O)c1ccccc1)c1ccccc1,8.9 µM (active),inactive,11.2 µM (active),inactive,inactive
CN1Cc2cc(C(=O)N3CCC(C4CCNCC4)CC3)ccc2N[C@@H](CC(=O)O)C1=O,inactive,inactive,inactive,inactive,inactive
COCCOC(=O)C1=C(C)NC(C)=C(C(=O)OC/C=C/c2ccccc2)C1c1cccc([N+](=O)[O-])c1 (configuration not stated),1.55 µM (active),0.195 µM (active),15.5 µM (active),inactive,–
